# ALDH1A1 inh – qHTS Assay for Inhibitors of Aldehyde Dehydrogenase 1 (ALDH1A1); 7.3% of 220,000 active; Potency, µM (highest dose often 75.3 µM), inactives show at the top dose activity, negative = inhibition, most hits filed as inhibitors; Aldehyde dehydrogenase 1A1 (Homo sapiens), P00352; Purified ALDH1A1, NADH fluorescence, propionaldehyde substrate; active = well fitted inhibition curve with a large enough effect, not every such curve was filed as active; inconclusive = small, poorly fitted or top-dose-only effect, or another doubt; inactive = no such curve, though single readings can be large or run the other way;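 note: potency is the fitted concentration of half-maximal effect; plate controls were no enzyme wells and a reference inhibitor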
# Target sequence (P00352 whole entry, looked up): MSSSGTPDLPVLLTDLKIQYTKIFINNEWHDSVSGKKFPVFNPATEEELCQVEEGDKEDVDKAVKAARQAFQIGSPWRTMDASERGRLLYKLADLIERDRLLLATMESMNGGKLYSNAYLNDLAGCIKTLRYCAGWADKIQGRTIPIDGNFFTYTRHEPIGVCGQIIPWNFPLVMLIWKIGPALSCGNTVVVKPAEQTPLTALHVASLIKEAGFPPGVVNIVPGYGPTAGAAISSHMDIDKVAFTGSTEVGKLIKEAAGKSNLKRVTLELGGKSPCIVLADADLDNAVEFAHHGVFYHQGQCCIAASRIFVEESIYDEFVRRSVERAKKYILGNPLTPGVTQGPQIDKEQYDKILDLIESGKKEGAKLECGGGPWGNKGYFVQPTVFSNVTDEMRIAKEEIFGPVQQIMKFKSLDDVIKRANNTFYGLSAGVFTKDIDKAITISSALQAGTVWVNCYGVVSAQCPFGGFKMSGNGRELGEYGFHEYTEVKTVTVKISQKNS
# 12-hLO inh – qHTS Assay for Inhibitors of 12-hLO (12-human lipoxygenase); Polyunsaturated fatty acid lipoxygenase ALOX12 (Homo sapiens), P18054; 0.12% of 150,000 active; purified 12-hLO, xylenol orange hydroperoxide absorbance; Potency, µM (series often up to 57.1 µM), inactives show at the top dose activity change, negative = inhibition, most hits filed as inhibitors; note: potency is the fitted concentration of half-maximal effect; nearly all actives have a fitted effect of over 55% in size
#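 150 nM 12hLO, 25 mM Hepes pH 7.0 + 0.01% Triton X-100; cpd preinc 15 min RT; 40 uM arachidonic acid, 30 min RT; Fe-XO 30 min; A573/A405 ratio as read-out.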
# IMPase inh – qHTS Assay for Identifying the Cell-Membrane Permeable IMPase Inhibitors | Inositol monophosphatase 1 (Rattus norvegicus), P97697 | CHO-M1 cells, IP1 accumulation, HTRF TR-FRET ratio | inhibition (IP1 accumulation), % at 46.1 µM | 120,000 tested, under 10 active; active = well fitted curve in the direction sought with a large enough effect in the signal ratio, not every such curve was filed as active; inconclusive = small, poorly fitted or top-dose-only effect, or a change in a side signal; inactive = no such curve, though single readings can be large or run the other way; the % refers to the signal ratio;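 note: cells stimulated with carbachol in lithium chloride buffer; plate controls were DMSO basal wells for no effect and reference inhibitor wells for full effect; higher means more IMPase inhibition seen as more IP1 and lower FRET ratio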
# Target sequence (P97697 whole entry, looked up): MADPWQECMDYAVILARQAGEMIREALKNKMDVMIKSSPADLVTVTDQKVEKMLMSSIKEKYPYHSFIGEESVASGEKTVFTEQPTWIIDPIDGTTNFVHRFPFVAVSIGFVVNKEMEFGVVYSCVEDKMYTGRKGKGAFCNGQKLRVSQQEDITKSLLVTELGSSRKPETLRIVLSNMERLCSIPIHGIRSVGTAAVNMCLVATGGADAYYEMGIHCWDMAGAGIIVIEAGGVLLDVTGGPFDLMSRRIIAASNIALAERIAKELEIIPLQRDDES
#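 Seeded CHO-M1 cells were dosed with compound at up to 46 uM, stimulated with carbachol for 30 min, then lysed in IP-One detection reagents. Higher IP1 lowers the TR-FRET signal.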
# IMPase Li inh – qHTS Assay for Identifying the Cell-Membrane Permeable IMPase Inhibitors: Potentiation with Lithium; CHO-M1 cells, IP1 TR-FRET (IP-One), carbachol + lithium; Potency, µM (highest dose often 59.4 µM), for inactives: top-dose activity, negative = IMPase inhibition, most hits filed as inhibitors; 0.35% of 210,000 active;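 note: IP1 builds up when IMPase is blocked and the TR-FRET signal falls; potency is the fitted concentration of half-maximal effect; plate controls were basal vehicle for no effect and high inhibitor control for full effect; nearly all actives have a fitted effect of over 50% in size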
#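 Lithium-sensitised IP1 accumulation assay; M1-expressing CHO cells treated 30 min at 37C with compound. Competitive antibody detection by time-resolved FRET followed a 10 min room-temperature lysis step.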
# HPGD inh – qHTS Assay for Inhibitors of HPGD (15-Hydroxyprostaglandin Dehydrogenase); AID 894, 2007; purified HPGD, NADH fluorescence kinetic, PGE2 substrate; Potency, µM, without a hit: at the top dose activity change, negative = inhibition, actives largely listed as inhibitors; 15-hydroxyprostaglandin dehydrogenase [NAD(+)] (Homo sapiens), P15428; 4.3% of 150,000 active; active = well fitted inhibition curve with a large enough effect, not every such curve was filed as active; inconclusive = small, poorly fitted or top-dose-only effect, or another doubt; inactive = no such curve, though single readings can be large or run the other way; note: potency is the fitted concentration of half-maximal effect
#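 20 nM HPGD preincubated 15 min at room temperature with compound in 50 mM Tris-HCl pH 8, 0.01% Tween 20. Started with 1 mM NAD+ and 30 uM prostaglandin E2; NADH fluorescence (360/450 nm) read 5 times over 30-s intervals, last minus first.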
# NPSR antag – qHTS Assay for Antagonists of the Neuropeptide S Receptor: cAMP Signal Transduction; Q6W5P4; CHO-NPSR cells, cAMP TR-FRET, antagonist mode; Potency, µM (doses to about 38.3 µM), inactives show top-dose activity change, negative = inhibition, most hits filed as inhibitors; 1% of 220,000 active; note: potency is the fitted concentration of half-maximal effect; nearly all actives have a fitted effect of over 50% in size
# * = called active by the depositor; ? = inconclusive; · = no result shown; ! = not confirmed by another sample; [ ] = another dose, or the depositor's remark. Compounds with a hit are over-represented: about 8.9% of the library has one in this group of screens. Unless noted, calls come from the whole dose curve; as a rule, active = well fitted curve in the direction sought with a large enough effect; inconclusive = small, poorly fitted or top-dose-only effect, or another doubt; inactive = no such curve, though single readings can be large; an effect the other way counts as inactive or inconclusive. Unless noted, % is set by controls: 0 for no effect and ±100 for the full control effect.
SMILES,ALDH1A1 inh,12-hLO inh,IMPase inh,IMPase Li inh,HPGD inh,NPSR antag
O=C(CSCc1ccco1)c1ccc(Cl)s1,?,?,14,-5%[38.3 µM],20µM*,-12%[46.1 µM]
Cc1cc(C(=O)COC(=O)c2cccn2C)c(C)n1Cc1ccco1,25µM*,·,·,3%,·,-23%
Cc1[nH]c2ccc(F)cc2c1CCN(Cc1cccnc1)C(=S)Nc1cccc(F)c1,-6%,·,·,22%,·,10µM*
O=C(Nc1nnc(-c2ccncc2)o1)c1ccc(Br)s1,6%,·,·,-10%,·,-17%
N#C/C(C(=O)N1CCCCC1)=C1/N=C(N)c2ccccc21,?,-3%,·,1%,14µM*,-1%
COc1ccccc1-n1c(C)c2c(OC)cccc(=O)c2c1C,?,-8%,·,6%,11µM*,8%
CC(C)c1ccc(N(CC(=O)NCc2ccc(F)cc2)C(=O)c2csnn2)cc1,5µM*,·,·,9%,·,-15%
Cc1onc(-c2ccccc2)c1C(=O)Nc1sc2c(c1C#N)CCC(C)C2 (stereo not drawn),?,-6%,5,1%[38.3 µM],-10%,-26%[46.1 µM]
CCOc1ccc(N=Nc2c(=O)[nH]n3c(=O)cc(C)[nH]c23)cc1,-2%,-1%,22,27%[38.3 µM],40µM*,-28%[46.1 µM]
COc1ccc(CNC(=O)C2COc3ccccc3O2)c(OC)c1 (stereo not drawn),?,-15%,5,-5%[38.3 µM],4.5µM*,-19%[46.1 µM]
Cc1cc(Nc2ccccc2Br)n2nc(C)nc2n1,3%,-3%,·,-6%,?,18%
O=C(CC(=O)c1ccccc1O)c1ccc(F)cc1,-6%,?,-4,19%[38.3 µM],18µM*,?
COc1ccccc1Nc1ncccc1C(=O)NCc1ccccc1,-4%,-1%,2,51%[38.3 µM],-18%,?
COc1cc(/C=C(\C#N)C(=O)NCCc2ccccc2)cc(OC)c1O,-2%,·,·,5%,·,-21%
CCOC(=O)c1c(NC(=O)CN2C(=O)NC(C)(c3ccc(OC(F)F)cc3)C2=O)sc(C)c1C (stereo not drawn),-4%,0%,13,4%,?,-17%
CCCOC(=O)CCNc1n[nH]c(=O)[nH]c1=O,?,-6%,-1,-22%[38.3 µM],-15%,2%[46.1 µM]
CCOC(=O)C(C(C)=O)c1c(Br)c(O)c(O)c2c(C(=O)c3ccc(C)cc3)coc12 (stereo not drawn),-3%,-26%,12,26%[38.3 µM],7.9µM*,?
Cn1c(C(=O)OCC(=O)NCC2CCCO2)cc2sccc21 (stereo not drawn),-23%,0%,-5,2%,16µM*,0%[46.1 µM]
Cc1nc(-c2ccc(C(=O)O)cc2)cs1,5%,0%,0,-13%[38.3 µM],-9%,-1%[46.1 µM]
CCOC(=O)/C(=N\NC(=O)c1ccccc1)c1ccccc1,-2%,5%,-6,13%[38.3 µM],-6%,-24%[46.1 µM]
Cc1cccc(CSCc2ccc(C(=O)NCC3CCCO3)o2)c1 (stereo not drawn),4%,·,·,0%,·,5%
O=C(CSc1ccsc1[N+](=O)[O-])NCc1ccccc1,3.2µM*,·,·,9%,·,-6%
C[C@@H](NCCc1ccc(O)cc1)[C@@H](O)c1ccc(O)cc1,-6%,·,·,12%,-15%,-3%[46.1 µM]
COc1ccccc1NS(=O)(=O)c1ccc(Cl)c(NC(=S)NC(=O)C2CCCC2)c1,?,-30%,·,4%,-8%,-32%
CCCn1c(N)c(C(c2ccc(C(=O)OC)cc2)N2CCN(c3ccccc3)CC2)c(=O)[nH]c1=O (stereo not drawn),?,-6%,-3,11%[38.3 µM],-19%,-20%[46.1 µM]
SMILES,ALDH1A1 inh,12-hLO inh,IMPase inh,IMPase Li inh,HPGD inh,NPSR antag
O=C(/C=C/c1ccco1)N1CCN(S(=O)(=O)/C=C/c2ccccc2)CC1,7.9µM*,·,·,4%,·,-5%
CCOc1ccc2c(c1)sc(=NC(=O)C1CC1)n2C,-3%,-6%,5,-8%[38.3 µM],?,-31%[46.1 µM]
CC1=CC(=O)C(C(C)C)=CC1=NC(=O)c1ccc(C)cc1,18µM*,·,·,6%,·,-50%
COc1ccccc1CCn1c(=O)c(-c2cccc(F)c2)nc2cncnc21,?,·,·,14%,·,·
CC(C)c1ccc(C(=O)N2CCCN(C(=O)c3ccc(C(C)C)cc3)CC2)cc1,7.9µM*,-2%,·,12%,-5%,21%
Cc1sc(NC(=O)C2CCCCC2C(=O)O)c(C(N)=O)c1-c1ccccc1 (stereo not drawn),-12%,-4%,-4,-12%[38.3 µM],-14%,-20%[46.1 µM]
C=CC(C)(C)c1[nH]c2ccccc2c1C1=C(O)C(=O)C(c2c[nH]c3c(CC=C(C)C)cccc23)=C(O)C1=O,?,?,10,23%,25µM*,·
CC1CCN(S(=O)(=O)c2cccc(C(=O)N(Cc3ccccc3)c3ccccn3)c2)CC1,-12%,·,·,17%,·,?
O=C(NC(C(=O)c1ccccc1)N1CCCCCC1)c1ccco1 (stereo not drawn),14µM*,2%,-2,8%,-5%,19%
O=C1c2ccccc2CN1CCSC(=S)N1CCSCC1,10µM*,·,·,15%,·,-15%
N#C/C(=N\Nc1ccc(Cl)cc1)C(=O)c1ccccc1,-4%,?,8,45%[38.3 µM],-24%,13µM*
CCc1ccc(NC(=O)c2cnn(-c3ccccc3)c2C)cc1,9%,2%,·,-3%,2.5µM*,-2%
O=C1OCC(Cn2c3ccccc3c3ccccc32)O1 (stereo not drawn),4%,-3%,-4,-30%[38.3 µM],-7%,22%[46.1 µM]
CC(=O)Oc1ccccc1N(C(C)=O)S(=O)(=O)c1ccc(C)cc1,-4%,·,·,7%,·,-25%
C/C(=N/NC(=O)c1cccs1)c1cccc(N)c1,?,·,·,2%,·,-2%
COC(=O)[C@@]1(Cc2ccc(OC)cc2)[C@H]2c3cc(C(=O)N4CCCC4)n(CCCNc4ncc(C(F)(F)F)cc4Cl)c3C[C@H]2CN1C(=O)c1ccccc1,-3%,-6%,·,-9%,-18%,·
CCC(=O)N(Cc1cc2ccc(C)cc2n2nnnc12)C1CCCCC1,5µM*,2%,-9,19%,-3%,2%[46.1 µM]
O=C(Oc1c(CN2CCOCC2)cc(Cl)c2cccnc12)c1ccccc1,-4%,·,·,1%,·,-34%
CCNc1ncc2nc(-c3ccccc3)c(=O)n(CCc3ccccc3)c2n1,?,-8%,·,-27%,?,·

# Source: PubChem (National Center for Advancing Translational Sciences (NCATS))
